Compound activity deposited in PubChem by several laboratories.
Hits are enriched below; roughly 0.96% of the tested compounds scored in any of these assays.
HDAC3 inh – human HDAC3 inhibition; recombinant HDAC3, fluorogenic peptide/trypsin coupled, fluorescence; inhibition, % at 8.3 µM; 0.15% of 320,000 active; AID 2718; in the data active = inhibition above about 26%, passing the limit was not always enough
V-ATPase pHluor – alters yeast V-ATPase proton transport | 0.37% of 350,000 active | response, % at 10 µM | S. cerevisiae, pHLuorin cytosolic pH fluorescence; in the data active = response mostly above about 7.3%, no sharp cut-off; inactive = mostly below about 5.4%; also: actives read high
MIN6 prolif-1 – MIN6 beta-cell proliferation induction; MIN6 cells proliferation, ATPlite luminescence, 48 h; cells starved in 0.2% serum; 100% = growth in 10% serum; proliferation, % at 10 µM; 0.29% of 330,000 active; AID 2380;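 active = compounds whose signal lies at least 3.5 SD above the mean of all wells on their plate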
DAGLB inh – diacylglycerol lipase beta (human) inhibition | Q8NCG7 | AID 504411 | inhibition, % at 5.17 µM | 0.059% of 340,000 active | HEK293T DAGLB membrane lysate, EnzChek fluorogenic substrate; in the data active = inhibition above about 34%
Rtt109 Vps75 – inhibitors of Candida albicans Rtt109/Vps75 histone acetyltransferase. 0.16% of 330,000 active. inhibition, % at 34.9 µM. AID 540336. purified Rtt109/Vps75, ThioGlo CoA-SH fluorescence, 4 h. Q5AAJ8;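 active = inhibition of at least 50% in every replicate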
Target sequence (Q5AAJ8 whole entry, looked up): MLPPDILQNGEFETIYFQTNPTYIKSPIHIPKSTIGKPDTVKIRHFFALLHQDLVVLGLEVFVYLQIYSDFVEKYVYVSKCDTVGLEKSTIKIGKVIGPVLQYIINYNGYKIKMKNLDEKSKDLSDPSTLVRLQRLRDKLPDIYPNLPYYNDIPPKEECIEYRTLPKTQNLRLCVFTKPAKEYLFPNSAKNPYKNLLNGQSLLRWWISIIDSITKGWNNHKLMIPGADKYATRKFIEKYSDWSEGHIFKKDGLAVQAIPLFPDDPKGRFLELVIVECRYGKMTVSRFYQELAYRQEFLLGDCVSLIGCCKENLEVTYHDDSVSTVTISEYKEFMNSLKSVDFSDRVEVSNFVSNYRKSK
MIN6 prolif-2 – confirmation of inducers of beta-cell replication in MIN6 cells; shares compounds with MIN6 prolif-1; MIN6 beta-cell proliferation, ATPlite luminescence, 48 h; cells kept in 0.2% serum; scaled between 0.2% and 10% serum; proliferation increase, % at 50 µM; 920 tested, under 10 active; AID 463095;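 active = proliferation increase above 40% at any of the four tested concentrations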
DAGLB inh conf – DAGLB (human) inhibition, confirmation screen; inhibition, % at 5.17 µM; AID 504445; HEK293T DAGLB membrane lysate, EnzChek fluorogenic substrate; shares compounds with DAGLB inh; 73% of 190 active;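 active = mean inhibition over triplicate wells above a set limit taken from the primary lipase screen, cut at about 34% in these data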
VATPase regulator – yeast V-ATPase proton transport regulation | shares compounds with V-ATPase pHluor | response, % at 10 µM | S. cerevisiae pHLuorin cytosolic pH | 2% of 980 active; in the data active = response above about 24%
Large screens that a line does not name were inactive (follow-up assays come after a bar, where shown); ! = not active in a repeat.

Cc1ccc(C2=C(O)C(=O)C(c3ccc(C)cc3)=C(O)C2=O)cc1	DAGLB inh 60 (no result: HDAC3 inh, MIN6 prolif-1) | DAGLB inh conf inactive
NC(=O)c1[nH]cnc1N	MIN6 prolif-1 12! | MIN6 prolif-2 inactive
CC1=C(C#N)CCC(=O)N1Cc1c(F)cccc1Cl	none | VATPase regulator inactive
O=C1CSC(c2ccccc2)N1CCc1ccccc1 (stereo not given)	MIN6 prolif-1 7.5 | MIN6 prolif-2 inactive
CC(=O)Nc1cccc(-c2cnc(N)c(C(=O)c3cccnc3)n2)c1	MIN6 prolif-1 11 | MIN6 prolif-2 inactive
CCc1ccc(S(=O)(=O)Nc2ccc(Cl)cn2)cc1	MIN6 prolif-1 4.9 | MIN6 prolif-2 inactive
CN(CC(=O)Nc1c(Cl)cccc1Cl)C(=O)CCNS(=O)(=O)c1ccccc1C(F)(F)F	MIN6 prolif-1 12 | MIN6 prolif-2 inactive
COc1cc(/C=C2/C(=O)NN(c3ccc(C)c(Cl)c3)C2=O)cc([N+](=O)[O-])c1O	DAGLB inh 39 | DAGLB inh conf 38
CCOC(=O)Cn1c(=N)n(Cc2ccccc2)c2ccccc21	none
CC(=O)Nc1ccc(Oc2cnccn2)cc1	MIN6 prolif-1 0.0 | MIN6 prolif-2 inactive
NS(=O)(=O)c1ccc(NC(=O)c2ccc3c(c2)CCCC3)cc1	MIN6 prolif-1 5.3 | MIN6 prolif-2 inactive
S=c1[nH]nc(-c2ccc3ccccc3n2)n1-c1cc(Cl)cc(Cl)c1	none
CCOC(=O)Cn1c(=O)n(CC(=O)OCC)c2ccccc21	none (no result: HDAC3 inh) | VATPase regulator inactive
O=S(=O)(CCc1ccccc1)/N=C/c1cccs1	none
Cc1nnc2sc(-c3ccc(N(C)C)cc3)nn2c1=O	none (no result: HDAC3 inh)
COc1ccc(Nc2nc3ccccc3c(=O)[nH]2)cc1	none
CCOC(=O)c1c(NC(=O)Cc2cccs2)sc(C(=O)N2CCCCC2)c1C	MIN6 prolif-1 9.5 (no result: V-ATPase pHluor) | MIN6 prolif-2 inactive
C/C(=N\Nc1ccc(S(N)(=O)=O)cc1[N+](=O)[O-])c1ccc2c(c1)OCO2	DAGLB inh 37 (no result: HDAC3 inh, MIN6 prolif-1) | DAGLB inh conf 42
COc1nc(N(C)C)nc(N(C#N)S(=O)(=O)c2ccc(C)cc2)n1	V-ATPase pHluor 11, MIN6 prolif-1 5.8 | MIN6 prolif-2 inactive | VATPase regulator inactive
Cc1ccc2c(c1)cc(CN(Cc1ccc3c(c1)OCO3)C(=O)c1ccccc1)c1nnnn12	MIN6 prolif-1 8.0 | MIN6 prolif-2 inactive
CC(=O)C1=C(O)C(=O)N(Cc2ccccc2)C1c1ccc(N(C)C)cc1 (stereo not given)	MIN6 prolif-1 6.1 | MIN6 prolif-2 inactive
CC(C)CCNc1nc(N)c([N+](=O)[O-])c(NC2CCCCC2)n1	MIN6 prolif-1 8.8 | MIN6 prolif-2 inactive
O=[N+]([O-])c1cc(-c2ccccc2)cc([N+](=O)[O-])c1O	DAGLB inh 43 (no result: HDAC3 inh, MIN6 prolif-1) | DAGLB inh conf 53
Nc1nc(Nc2ccccc2)sc1C(=O)c1ccccc1	none
COc1ccc(CN(C)CC(=O)Nc2ccc(SC(F)F)cc2)cc1OC	none
COC(=O)c1cc(S(=O)(=O)NCCc2ccc(Cl)cc2)c[nH]1	none
S=c1[nH]nc(NCCCN2CCOCC2)s1	none
CC(=O)Nc1ccc(Oc2cnc3ccccc3n2)cc1	none
COc1ccc(C(=O)Cn2c(C(C)=O)nc3ccccc32)cc1	none (no result: HDAC3 inh, MIN6 prolif-1)
O=C(NC1=NCCS1)c1cccc(F)c1	none (no result: DAGLB inh, Rtt109 Vps75) | VATPase regulator inactive
CCc1ccc(NC(=O)c2noc3c2CCc2ccccc2-3)cc1	MIN6 prolif-1 7.2 | MIN6 prolif-2 inactive
CN(CC(=O)Nc1ccc(Cl)cc1)C(=O)c1cccc(S(=O)(=O)N2CCN(Cc3ccccc3)CC2)c1	none
NNC(=O)c1snnc1-c1ccccc1	none
COc1ccc(Nc2nc(C)cc(C)n2)cc1Cl	none
Cc1cc(NC(=O)CCC(=O)N(Cc2cccs2)C(C)(C)C(=O)NC2CCCCC2)no1	MIN6 prolif-1 6.2 | MIN6 prolif-2 inactive
Cc1cccc(C(=O)Nc2ccnc(-c3cccnc3)n2)c1	none
Cc1ccc2nc(CSc3nc(C)cc(C)c3C#N)[nH]c2c1	none
C=CCn1c(O)c(C2=c3ccccc3=NC2=O)sc1=Nc1ccc(O)cc1	DAGLB inh 36 | DAGLB inh conf inactive
Cc1ccc(C)c(OCCNc2ccc([N+](=O)[O-])cn2)c1	none
CC(C)C(=O)NC(c1cccs1)c1cc([N+](=O)[O-])c2cccnc2c1O (stereo not given)	DAGLB inh 36 | DAGLB inh conf inactive
O=S(=O)(Nc1ccc(Cl)cn1)c1ccc(Cl)cc1	none
COC(=O)Cn1c(=O)c(C)nc2ccccc21	none | VATPase regulator inactive
COc1cc(/C=N/NC(=O)CCOc2ccccc2C)cc(Br)c1O	MIN6 prolif-1 7.3 | MIN6 prolif-2 inactive
C=CCN1C(=O)/C(=C2/Sc3ccccc3N2CCCS(=O)(=O)O)SC1=S	MIN6 prolif-1 6.4 | MIN6 prolif-2 inactive
CCOC(=O)Cn1c(C)nc2ccccc21	none | VATPase regulator inactive
CCNc1nc(N)c(C(=C(C#N)C#N)c2ccccc2)s1	MIN6 prolif-1 7.3 | MIN6 prolif-2 inactive
CCNC(=O)COC(=O)CCC(=O)c1ccc(F)cc1	none | VATPase regulator inactive
COc1ccc(/C=N/Nc2nncc3ccccc23)cc1	none (no result: Rtt109 Vps75)
COc1ccc(NC(=O)CN(C)S(=O)(=O)c2ccc3c(c2)c(=O)n(C)c(=O)n3C)cc1	none
O=S(=O)(c1cnccc1N1CCN(/N=C/c2ccccc2)CC1)N1CCCCC1	MIN6 prolif-1 5.6 | MIN6 prolif-2 inactive
O=[N+]([O-])c1cc(Cl)cc(/C=N/NC(=S)Nc2ccc(S(=O)(=O)N3CCOCC3)cc2)c1O	DAGLB inh 61 | DAGLB inh conf 73
CC1CN(c2nc(N(C)c3ccccc3)nc(N)c2[N+](=O)[O-])CC(C)O1 (stereo not given)	MIN6 prolif-1 8.7 | MIN6 prolif-2 inactive
CC1CCC(C(C)C)C(OCC(O)CNC(C)c2ccccc2)C1 (stereo not given)	none
COc1ccccc1N(CC(=O)Nc1cc(C)on1)S(=O)(=O)c1ccc(Cl)cc1	HDAC3 inh inconclusive
S=c1[nH]nc(-c2ccc3ccccc3n2)n1Cc1ccccc1	MIN6 prolif-1 8.6 | MIN6 prolif-2 inactive
COc1cc(N)c(Cl)cc1C(=O)OCC(=O)NCC1CCCCC1	MIN6 prolif-1 8.8 | MIN6 prolif-2 inactive
Nc1nc(Nc2ccc(Cl)cc2)nc(NCCO)c1[N+](=O)[O-]	MIN6 prolif-1 15 (no result: DAGLB inh, Rtt109 Vps75) | MIN6 prolif-2 inactive
